Each structure is given as a SMILES string. About 83,000 compounds went through this panel and 20% of them were active in at least one assay; those are over-represented in the sample as a whole.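 96-well plates, one dose, 48 hours. Percent growth reported; active if below 10.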 The source made the active and inactive calls.

The experiment deals with SF-295 CNS. In words: NCI-60 one-dose screen, 48 h (100 = growth as untreated, 0 = no growth, -100 = all killed). The note with it: 10 µM unless noted.
On to `NCCNc1nc2ccccc2c2c(=O)c3cc(F)cc(Cl)c3sc12`, for which the growth is 98.2% (inactive).
For `C=C1C(=O)O[C@H]2[C@H]1CC/C(COC(=O)/C=C\C(=O)O)=C\CC[C@@]1(C)O[C@@H]21` the value was 96.7% (inactive).
For `COc1ccccc1C(=O)/C=C/c1ccccc1` the value was 89.9% (inactive).
The same measure for `Cn1cc([C@@H]2Nc3ccc4[nH]ncc4c3[C@H]3[C@H]4CCC(C4)[C@H]32)c(C(F)(F)F)n1`: 37.7% (inactive); for `N#Cc1c(N)nc2c(c1N)C(c1ccc(F)cc1)c1ccc(N)cc1O2` (stereo not drawn): 83.1% (inactive); for `O=C(CN1C=NC2C(N3CCOCC3)=NC=NC21)c1ccc(Br)cc1` (stereo not drawn): 97.9% (inactive).
As to `CCCCN1CCN(c2ccc3nc(-c4ccc5nc(-c6ccc(OCC)cc6)[nH]c5c4)[nH]c3c2)CC1`, the growth is 48.7% (inactive).
For `CCN(CCO)CCNc1ccc(C)c2sc3cc(Cl)ccc3c(=O)c12` the value was 12.5% (inactive).
On to `Cc1nn(-c2nc3ccccc3[nH]2)c2c1C(c1ccc(OCC(N)=O)cc1)CC(=O)N2` (stereo not drawn), for which the growth was 69.5% (inactive).
As for `COC(=O)/C(CCC=C(C)C)=C1\[C@@H](OC(C)=O)C[C@@]2(C)[C@H]1C[C@@H](O)[C@H]1[C@@]3(C)CC[C@H](NCCO)[C@@H](C)[C@@H]3CC[C@@]12C`, the growth is 101% (inactive).
Turning to `CCCc1c(C)c2sc(=O)[nH]c2[nH]c1=O`, the growth is 108% (inactive).
For `O=C(/C=C/c1ccc(Cl)cc1)c1ccc(Nc2nc(NCCO)nc(Nc3ccc(Cl)cc3)n2)cc1`, the growth was 87.2% (inactive).
Regarding `COc1cccc2c(=O)c3c(sc12)c(NCCCNCCO)nc1ccccc13`, the growth was 73% (inactive).

For the origin of these results see PubChem BioAssay (NCI).
